Assay results taken from PubChem BioAssay (NCI).
The panel holds about 83,000 compounds, 20% with a hit somewhere; the sample as a whole holds those more often.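 Values shown are percent growth following 48 h exposure of cells in 96-well plates to a single concentration of compound; below 10 was considered active.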 Calls of active or inactive are those of the source.

How the values were obtained:
Test in all cases: NCI-60 one-dose screen, 48 h (100 = growth as untreated, 0 = no growth, -100 = all killed)
Details in all cases: 10 µM unless noted
SK-MEL-2 melanoma = system: SK-MEL-2 melanoma
EKVX NSCLC = system: EKVX NSCLC
SN12C renal = system: SN12C renal
TK-10 renal = system: TK-10 renal
ACHN renal = system: ACHN renal
A498 renal = system: A498 renal
CCRF-CEM leukemia = system: CCRF-CEM leukemia
MOLT-4 leukemia = system: MOLT-4 leukemia
SR leukemia = system: SR leukemia
UO-31 renal = system: UO-31 renal

Measured: growth

COc1ccc(-c2nnc(N3CCN(C(=O)CN4CCN(c5ccc(OC)cc5)CC4)CC3)nc2-c2ccc(OC)cc2)cc1
active: SK-MEL-2 melanoma -63.6% | SN12C renal -72.7% | CCRF-CEM leukemia -50.7% | MOLT-4 leukemia -54.2% | SR leukemia -54.2%
inactive: EKVX NSCLC 41.5% | TK-10 renal 28.6% | ACHN renal 54.6% | A498 renal 98.1%

N#Cc1c(-c2ccc(F)cc2)nc(N=Nc2c(O)[nH]c3ccccc23)nc1N1CCOCC1
inactive: SK-MEL-2 melanoma 105% | EKVX NSCLC 77.6% | SN12C renal 30.4% | TK-10 renal 65.4% | ACHN renal 65.5% | A498 renal 80.8% | CCRF-CEM leukemia 77.4% | MOLT-4 leukemia 95.3% | SR leukemia 88.2%

COc1ccc(Nc2cc(NC(=O)CNc3cc(OC)c(Cl)c(OC)c3Cl)ncn2)cc1
active: A498 renal -1.25%
inactive: SK-MEL-2 melanoma 84.8% | EKVX NSCLC 72.2% | SN12C renal 89.2% | TK-10 renal 93.1% | ACHN renal 78.8% | CCRF-CEM leukemia 89.3% | MOLT-4 leukemia 52.2% | SR leukemia 78.1%

Sc1cccc2cccnc12
inactive: EKVX NSCLC 29.2% | SN12C renal 39.3% | UO-31 renal 25.6% | TK-10 renal 48.3% | ACHN renal 30.1% | A498 renal 65.9% | CCRF-CEM leukemia 14.4% | MOLT-4 leukemia 22.2%
active: SR leukemia 6.61%

[2H]c1cc2c(c([2H])c1F)/C(=C/c1[nH]c(C)c(C(=O)NCCN(CC)CC)c1C)C(=O)N2
inactive: SK-MEL-2 melanoma 14.7% | EKVX NSCLC 44.7% | SN12C renal 24.4% | TK-10 renal 62.1% | ACHN renal 25.4% | A498 renal 52.6% | CCRF-CEM leukemia 69.5% | MOLT-4 leukemia 20.3%
active: SR leukemia 0.469%

O=C(CCc1nnco1)c1nc2ccc([N+](=O)[O-])cc2[nH]1
inactive: SK-MEL-2 melanoma 94.7% | EKVX NSCLC 94% | SN12C renal 107% | TK-10 renal 146% | ACHN renal 101% | A498 renal 126% | CCRF-CEM leukemia 109% | MOLT-4 leukemia 97.9% | SR leukemia 91.5%

CC(=O)Nc1c(C(=O)Nc2ccccc2)sc2nc3c(cc12)C(OC(C)=O)CCC3 (stereo not drawn)
inactive: EKVX NSCLC 99.6% | SN12C renal 89.6% | UO-31 renal 72.9% | TK-10 renal 75.9% | ACHN renal 59.5% | CCRF-CEM leukemia 94.6% | MOLT-4 leukemia 100% | SR leukemia 80%
active: A498 renal -1.22%

CSc1nc(-c2cccs2)c2c(N)[nH]nc2n1
inactive: EKVX NSCLC 73.1% | SN12C renal 109% | UO-31 renal 84.1% | TK-10 renal 93.4% | ACHN renal 101% | A498 renal 66.7% | CCRF-CEM leukemia 109% | MOLT-4 leukemia 87% | SR leukemia 73.3%

COc1ccc(-n2cc(COc3ccc4c5ccnc(C)c5n(CC(C)C)c4c3)nn2)cc1
inactive: EKVX NSCLC 69% | SN12C renal 77% | UO-31 renal 71% | TK-10 renal 70.5% | ACHN renal 64.6% | A498 renal 53.6% | CCRF-CEM leukemia 72.9% | MOLT-4 leukemia 24.4% | SR leukemia 22.6%

C#C[C@@]1(O)[C@@H](CO)O[C@@H](n2ccc3c(N)ncnc32)[C@@H]1O
inactive: CCRF-CEM leukemia 13.3% | SR leukemia 12.1%
active: EKVX NSCLC -4.75% | SN12C renal -12.3% | UO-31 renal -14.7% | TK-10 renal 3.25% | ACHN renal 3.47% | A498 renal -53.2% | MOLT-4 leukemia -1.22%

CCOC(=O)c1cnn(-c2nc(-c3ccc(F)cc3)c(C#N)c(N3CCOCC3)n2)c1N
inactive: EKVX NSCLC 92.9% | SN12C renal 93.9% | UO-31 renal 74.1% | TK-10 renal 64% | ACHN renal 95.7% | A498 renal 71.3% | CCRF-CEM leukemia 92.8% | MOLT-4 leukemia 90.4% | SR leukemia 81.9%

COC(=O)/C=C/c1cc(OC(C)=O)c2c(c1)C(C(=O)OC)C(c1ccc(OC(C)=O)c(OC(C)=O)c1)O2 (stereo not drawn)
inactive: EKVX NSCLC 44.4% | SN12C renal 23.6% | UO-31 renal 35.2% | TK-10 renal 44.7% | ACHN renal 34.4% | MOLT-4 leukemia 15.3%
active: A498 renal 3.78% | CCRF-CEM leukemia 9.72% | SR leukemia 8.61%

CC(=O)OCC1OC(OC2C(COC(C)=O)OC(OCCC[S-])C(OC(C)=O)C2OC(C)=O)C(OC(C)=O)C(OC(C)=O)C1OC(C)=O.[Au+].c1ccc(CN2[CH-]N(Cc3ccccc3)C(c3ccccc3)=C2c2ccccc2)cc1 (stereo not drawn)
inactive: EKVX NSCLC 28.1% | TK-10 renal 38.5% | ACHN renal 15.1% | CCRF-CEM leukemia 11.5% | MOLT-4 leukemia 15.3% | SR leukemia 11%
active: SN12C renal 9.26% | UO-31 renal 9.47% | A498 renal -1.67%

C/C(=C\c1cnc(C)s1)[C@@H]1C[C@@H]2O[C@@H]2CCC[C@H](C)[C@H](O)[C@@H](C)C(=O)C(C)(C)[C@@H](O)CC(=O)O1
inactive: EKVX NSCLC 44.4% | SN12C renal 54% | UO-31 renal 36.4% | TK-10 renal 44.8% | ACHN renal 52.8% | MOLT-4 leukemia 31.7% | SR leukemia 30%
active: A498 renal 4.95%

CO[C@@]12C=C[C@@]34CCC(=O)N3c3ccccc3[C@@H](O1)C4C2
inactive: EKVX NSCLC 98.8% | SN12C renal 95.5% | UO-31 renal 81.4% | TK-10 renal 95.1% | ACHN renal 98.6% | A498 renal 109% | CCRF-CEM leukemia 90.1% | MOLT-4 leukemia 95.9% | SR leukemia 96.9%

CNC(=O)c1cc(Oc2ccc3c(c2)sc2nc(-c4ccc(NC(C)=O)cc4)cn23)ccn1
inactive: EKVX NSCLC 54.7% | SN12C renal 52% | UO-31 renal 43.9% | TK-10 renal 61.4% | ACHN renal 52% | CCRF-CEM leukemia 78.8% | MOLT-4 leukemia 72.7% | SR leukemia 25.7%
active: A498 renal -6.27%

CCCCCOC(=O)c1ccccc1O
inactive: EKVX NSCLC 94.2% | SN12C renal 105% | TK-10 renal 99.5% | ACHN renal 107% | A498 renal 102% | CCRF-CEM leukemia 99.5% | MOLT-4 leukemia 97% | SR leukemia 85.1%

COc1ccc(/C=C(/C(=O)N2CCCC2)c2cc(OC)c(OC)c(OC)c2)cc1
inactive: EKVX NSCLC 73.1% | SN12C renal 48.1% | UO-31 renal 44.5% | TK-10 renal 71.3% | ACHN renal 54.5% | A498 renal 13.4% | CCRF-CEM leukemia 14% | MOLT-4 leukemia 32.6% | SR leukemia 19.7%

Cc1c(Br)cccc1NC(=O)c1sc2nc3c(cc2c1N)CN(Cc1ccccc1)CC3
inactive: EKVX NSCLC 34.3% | SN12C renal 28.1% | UO-31 renal 48.2% | TK-10 renal 49.8% | ACHN renal 39.6% | MOLT-4 leukemia 10.3%
active: A498 renal -8.85% | CCRF-CEM leukemia 3.86% | SR leukemia 9.33%

O=C(CN1N=C(c2ccc(F)cc2)CCC1=O)Nc1nc2ccccc2s1
active: UO-31 renal -84% | ACHN renal -23.6% | CCRF-CEM leukemia -72.1% | SR leukemia -52.2%
inactive: EKVX NSCLC 24% | SN12C renal 40.2% | TK-10 renal 95.3% | A498 renal 97.8% | MOLT-4 leukemia 33.4%

COc1cccc2c1-c1ccccc1C2=O
active: A498 renal 7.69% | CCRF-CEM leukemia 5.55%
inactive: EKVX NSCLC 40.7% | SN12C renal 53.9% | UO-31 renal 47.1% | TK-10 renal 66.7% | ACHN renal 50% | MOLT-4 leukemia 73.9% | SR leukemia 40.4%

Cc1ccc(C(=O)O)o1
inactive: EKVX NSCLC 104% | SN12C renal 110% | UO-31 renal 95.4% | TK-10 renal 96.9% | ACHN renal 111% | A498 renal 108% | CCRF-CEM leukemia 115% | MOLT-4 leukemia 101% | SR leukemia 116%

C[C@@H]1C(=O)[C@@H]2C[C@@H](O)[C@@H](O)C[C@]2(C)[C@H]2CC[C@@]3(C)C(=C12)CC[C@@H]3[C@@](C)(O)[C@H](O)CCC(C)(C)O
inactive: EKVX NSCLC 113% | SN12C renal 104% | UO-31 renal 89% | TK-10 renal 95.9% | ACHN renal 117% | A498 renal 67.2% | CCRF-CEM leukemia 89.5% | MOLT-4 leukemia 87.3% | SR leukemia 97.4%

C=C1C(=O)O[C@H]2[C@H]1CC/C(COC(=O)Nc1nc3ccccc3[nH]1)=C\CC[C@@]1(C)O[C@@H]21
active: CCRF-CEM leukemia 6.53%
inactive: EKVX NSCLC 58.7% | SN12C renal 67.4% | UO-31 renal 43.1% | TK-10 renal 46.3% | ACHN renal 32.5% | A498 renal 102% | MOLT-4 leukemia 45.9% | SR leukemia 16.2%

COC(=O)CCc1n(Cc2ccc3ccccc3c2)c2ccccc2[n+]1Cc1ccc2ccccc2c1
inactive: EKVX NSCLC 42.1% | UO-31 renal 78.9% | ACHN renal 86.8%
active: SN12C renal 7.8% | TK-10 renal -5.81% | A498 renal 8.46% | MOLT-4 leukemia 3.6% | SR leukemia -47.7%

C[C@H](Oc1cc(-c2cnn(C3CCNCC3)c2)cnc1N)c1c(Cl)ccc(F)c1Cl
active: SR leukemia -22.1%
inactive: EKVX NSCLC 79.6% | SN12C renal 54.2% | UO-31 renal 61.7% | TK-10 renal 88.7% | ACHN renal 75.6% | A498 renal 68% | MOLT-4 leukemia 14%

CC(C)(C)c1nc2c(s1)c1nc(N)ncc1c1ccc(NS(=O)(=O)c3c(F)cccc3F)c(F)c12
inactive: EKVX NSCLC 60.5% | SN12C renal 58.9% | UO-31 renal 28.9% | TK-10 renal 64.4% | ACHN renal 22.6% | CCRF-CEM leukemia 73.3% | MOLT-4 leukemia 59.5% | SR leukemia 42.3%
active: A498 renal -2.96%

COCCOC(=O)COc1ccc(OC)cc1
inactive: EKVX NSCLC 96.6% | SN12C renal 99.7% | UO-31 renal 88.9% | TK-10 renal 108% | ACHN renal 106% | A498 renal 88.2% | CCRF-CEM leukemia 104% | MOLT-4 leukemia 90.7% | SR leukemia 88.2%
